Screening results (PubChem)
The full list was thinned out, with hits kept by preference.
S1P2 ag = activates the human S1P2 receptor; S1P2-expressing cell line, agonist reporter read-out; activation, % at 4.5 µM; AID 729; O95136; 97,000 compounds, 0.46% hits; in the data active = activation above about 16%;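 also: 0% = vehicle low control and 100% = maximal reference agonist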
GALR2 blocker = antagonists of human galanin receptor 2 (GALR2); O43603; GALR2-expressing cells, antagonist mode; inhibition, % at 4 µM; 140,000 compounds, 0.39% hits; in the data active = inhibition above about 27%;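 also: cells stimulated with galanin 1-16 at roughly its EC80; 0% = agonist challenge control and 100% = basal control without agonist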
Target sequence (O43603 whole entry, looked up): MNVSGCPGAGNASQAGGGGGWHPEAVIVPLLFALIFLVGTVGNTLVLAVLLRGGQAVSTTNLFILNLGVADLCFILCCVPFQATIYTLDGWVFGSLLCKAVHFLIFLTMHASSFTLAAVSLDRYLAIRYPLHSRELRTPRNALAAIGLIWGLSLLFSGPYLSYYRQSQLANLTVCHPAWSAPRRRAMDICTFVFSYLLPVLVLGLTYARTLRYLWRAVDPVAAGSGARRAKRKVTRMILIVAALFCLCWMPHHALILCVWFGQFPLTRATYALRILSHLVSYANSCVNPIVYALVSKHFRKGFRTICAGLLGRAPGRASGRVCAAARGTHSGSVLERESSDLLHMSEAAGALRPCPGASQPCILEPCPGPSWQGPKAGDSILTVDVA
PostGolgi ctrl = growth of the yeast control strain, post-Golgi counter-screen; efflux-deficient yeast background strain, growth absorbance A615, 16 h; inhibition, % at 10 µM; 98,000 compounds, 5% hits; AID 738
GALR2 agonist = GALR2 (human) receptor agonism; activation, % (concentration not given with the values); GALR2-expressing cells, agonist activation read-out; 140,000 compounds, 0.48% hits; in the data active = activation above about 5%, passing the limit was not always enough;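 also: 0% = vehicle buffer wells and 100% = reference agonist at full effect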
S1P2 antag = S1P2 (human) receptor antagonism; 97,000 compounds, 0.21% hits; inhibition, % at 5 µM; cell-based S1P2 antagonist assay, inhibition at 5 uM; AID 736; O95136; in the data active = inhibition above about 45%;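 also: CRE beta-lactamase reporter cells expressing human S1P2 stimulated with S1P; 0% = agonist at EC80 alone and 100% = agonist plus reference antagonist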
PostGolgi yeast = growth inhibition of a yeast mutant, post-Golgi transport screen; post-Golgi transport phenotypic cell assay; inhibition, % at 10 µM; 98,000 compounds, 0.9% hits; AID 739;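 also: yeast cells grown in 1536-well plates; yeast grown about 18 h at 30C before absorbance read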
* marks the source's active call; other numbers are inactive results; nt = no result shown. Rule as the data show it, unless noted: active = inhibition above about 30%; inactive = the rest.

SMILES	S1P2 ag	GALR2 blocker	PostGolgi ctrl	GALR2 agonist	S1P2 antag	PostGolgi yeast
CCCn1nnc(NC(=O)c2ccc(-c3ccccc3)cc2)n1	-5	-18	6	1	-4	-1
CS(=O)(=O)c1ccc2nc(NC(=O)Nc3cccc(Cl)c3)sc2c1	-10	4	10	0	47*	-6
Nc1nc(-c2cccnc2)nc(N2CCCCC2)n1	-3	5	6	-4	-15	-11
Cc1cccc(Cc2c(C)nc3c(C(=O)NCc4ccco4)cnn3c2C)c1	-11	-4	33*	1	4	3
O=S(Cc1cc(Oc2ccccc2)nc(-c2ccccc2)n1)c1ccccc1 (configuration not stated)	-2	-1	35*	-3	9	4
O=c1cc2c(nn1Cc1cccc(Cl)c1)-c1ccccc1CC2	-3	-2	76*	0	-12	20
Cc1ccc(Cl)cc1Nc1nc(-c2sc(NC(=O)c3ccco3)nc2C)cs1	-6	13	25	-2	0	-3
COC(=O)[C@H]1CCCN1C(=O)Nc1cccc(Oc2c(F)c(F)c(F)c(F)c2F)c1	-4	8	-7	14*	2	6
S=C(c1ccc(N2CCCC2)cc1)N1CCCCC1	-4	-6	11	0	-5	-10
COCCCn1c(=N)c(C(=O)NC2CCCCC2)cc2c(=O)n3ccccc3nc21	32*	-26	nt	16*	-56	nt
COc1cc(/C=N/N=C(/N)c2nonc2N)cc(Br)c1OCc1cccc(C)c1	0	-9	33*	-1	-8	-9
COc1ccccc1-c1nnc2sc(COc3ccc(Cl)cc3)nn12	-4	-10	35*	0	-9	11
O=C(OCC(=O)N1CCN(C(=O)c2ccco2)CC1)c1ccccc1O	-5	-19	1	0	-14	-4
c1ccc(CCn2nnnc2C(c2cccnc2)N2CCN(c3nc4ccccc4s3)CC2)cc1 (configuration not stated)	-7	4	15	0	-5	43*
O=[N+]([O-])c1ccc(Oc2cccc(Br)c2)c2ccncc12	-3	0	79*	-1	-37	8
Cc1ccc2nc(NC(=O)CCNS(=O)(=O)c3cccs3)sc2c1	nt	10	36*	0	nt	14
Cc1cccn2c(=O)c3cc(C#N)c(=NC(=O)c4ccncc4)n(CCCOC(C)C)c3nc12	18*	-13	4	2	-13	7
COC(=O)c1[nH]c2ccc(Br)cc2c1NC(=O)CN1CCCc2ccccc21	-7	-2	69*	-2	15	0
O=c1c2cc(Br)cc(Br)c2oc2nc3n(c(=O)c12)CCCS3	-3	-17	43*	0	-6	4
COc1cc(C)c(S(=O)(=O)N2CCCC2)cc1C	-1	-13	-3	-1	2	-4
CC1=NN(C(=O)c2cc(C)nn2C)C(O)(C(F)(F)F)C1 (configuration not stated)	nt	7	nt	-2	nt	nt
Cn1cc(/C=C(\C#N)C(=O)Nc2ncc(Cc3cccc(Cl)c3)s2)c2ccccc21	nt	1	nt	0	nt	nt
COc1ccc(OC)c(NC(=O)c2cn(C)c(=O)c3cc(OC)c(OC)cc23)c1	33*	-1	4	0	-62	7
CC(CCc1ccco1)NC(=O)Nc1cccc(F)c1 (configuration not stated)	-4	6	5	-2	30	28
COCCOC(=O)c1c(NC(=O)CN2CCCc3ccccc32)sc(C(N)=O)c1C	nt	13	nt	0	nt	nt
SMILES	S1P2 ag	GALR2 blocker	PostGolgi ctrl	GALR2 agonist	S1P2 antag	PostGolgi yeast
COc1cnn(-c2ccccc2)c(=O)c1SCc1ccc(Cl)c(Cl)c1	-7	-6	60*	-2	3	2
O=C(COC(=O)CCC(=O)c1cccs1)Nc1ccc(S(=O)(=O)N2CCOCC2)cc1	nt	19	41*	-1	nt	-5
CCOC(=O)C1=C(C)N=C2SC(C)C(=O)N2C1c1ccc(OC(C)=O)c(OC)c1 (configuration not stated)	-3	-6	47*	-2	0	0
C=CCc1cccc(CNc2nc3ccccc3n2C(C)C)c1O	-8	12	47*	-2	-7	-5
CCOC(=O)N1CCN(C(=O)CSc2nnc(COc3ccc(Cl)cc3)o2)CC1	nt	13	6	-2	nt	-7
COc1ccc(Cl)cc1C(=O)NCC(C)C	-4	-7	4	0	-17	7
Cc1cc(N2CCC(C)CC2)c(F)cc1[N+](=O)[O-]	0	2	-6	-2	-29	18
CC(C)Oc1ccc(N2CC(C(=O)Nc3ccc(N4CCOCC4)cc3)CC2=O)cc1 (configuration not stated)	-5	-3	nt	-2	-1	nt
COC(=O)c1ccc2c(c1O)C(=O)c1ccccc1C2=O	0	-6	83*	-2	2	105*
Cc1cccc(C2Nc3ccccc3C(=O)N2CCc2ccccc2)n1 (configuration not stated)	-3	-1	7	-2	13	-11
Clc1ccc2[nH]c(-c3ccccc3)cc2c1	-7	18	42*	-1	0	-6
O=C(NCc1ccccc1)N1CCN(c2ccccc2F)CC1	-3	-2	31*	0	14	4
Cc1cccc(NC(=S)NC2CC3CCCC(C2)N3CC(C)C)c1 (configuration not stated)	0	3	nt	0	-12	nt
O=C(O)c1ccccc1C(=O)Nc1nccs1	-6	3	30*	-1	6	-18
CN(c1cccc(NC(=O)CN(c2cccc(Cl)c2)S(=O)(=O)c2ccccc2)c1)S(C)(=O)=O	nt	4	nt	0	nt	nt
CCOc1ccc(Br)cc1C1C(C(=O)OC)=C(N)Oc2cc(N(C)C)ccc21 (configuration not stated)	2	-4	31*	1	-5	1
Cc1cccc2sc(NC(=O)CCNS(=O)(=O)c3cccs3)nc12	-4	7	9	-1	13	-1
CC(=O)c1ccc(OCC(O)Cn2nnc3ccccc32)cc1 (configuration not stated)	-4	-13	15	-3	13	5
O=C(CCCn1nnc(-c2cccnc2)n1)c1ccc(F)cc1	nt	2	2	-1	nt	3
CCOCCN1CCN(c2c(CC)c(C)nc3cc(-c4cc(OC)cc(OC)c4)nn23)CC1	-3	-1	nt	0	-33	nt
O=C(N/N=C/c1cccc(Oc2ccccc2)c1)c1cccc(Br)c1	-2	16	31*	-3	16	1
CCCNC(=O)c1ccc2c(c1)C1C3CCC(C3)C1C(c1ccccc1)N2 (configuration not stated)	-2	6	36*	-2	-2	-3
CC1CC(C)CN(c2ncnc3c2cnn3Cc2ccc(Cl)cc2)C1 (configuration not stated)	-1	-10	51*	0	-8	4
Cc1cc(Cl)ccc1OCC(=O)N1CCCN(C(=O)COc2ccc(Cl)cc2C)CC1	nt	-4	nt	-1	nt	nt
COc1cc2c(cc1OC)-c1nnc(-c3cccs3)n1C(C)(C)C2	-5	-6	nt	1	9	nt
